Measurements reported in PubChem BioAssay.
Several values for one entry are separate records, joined by “and”; a condition that tells them apart may be missing. Equal entries are not always repeated. Records with an inconclusive call do not appear. For some assays here: Results with a measured potency or affinity are listed apart. Activity calls are given as the source filed them. Unless noted, no rule for the calls is given here.

How the values were obtained:
[1] = blockers of polyQ-driven CASP3 activation – cell-based (AID 1583); settings: polyglutamine-induced caspase-3 activation, cell assay; stronger effect = higher value;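 tested at 10 µM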
[2] = yeast 75Q aggregation reduction – 75Q-TubU reporter (AID 1593); settings: Yeast 75Q polyglutamine aggregation reporter
[3] = restoration of touch response, mutant HTT neurons – whole organism, C. elegans mechanosensory neurons, N-terminal huntingtin (AID 1599); settings: C. elegans polyQ-huntingtin mechanosensory neurons, stronger effect = higher value
[4] = blockers of cytochrome c efflux from mitochondria – biochemical, purified mitochondria (AID 1603); settings: stronger effect = lower value;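 also: mouse liver mitochondria challenged with calcium chloride; signal normalized to the plate average as 100%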
[5] = polyglutamine aggregate formation blockers (AID 1604); settings: polyglutamine-induced protein aggregation inhibition assay; stronger effect = higher value; tested at 2.5 µM
[6] = glutamate transport activators, MN-1 cells, MN-1 cell line (AID 1612); settings: MN-1 motor neuron cells, stronger effect = higher value;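 also: tested at 1 µM final; 0% = mean of DMSO vehicle wells on each plate; positive means more glutamate uptake than control and negative means less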
[7] = 75Q-TubH aggregate inhibition, S. cerevisiae, yeast (AID 1616); settings: S. cerevisiae 75Q-TubH polyglutamine aggregation suppression; stronger effect = higher value
[8] = system: Aerobactin synthetase IucA (Klebsiella pneumoniae); assay: inhibition of K. pneumoniae IucA enzyme – biochemical, Tocris library, absorbance (AID 1345561); settings: purified IucA enzyme assay, absorbance (OD) read-out; stronger effect = lower value;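 tested at 8 µM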;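 also: 100% = enzyme without compound and 0% = no enzyme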
[9] = viability loss in pontine glioma line – cell-based, JHH-DIPG-1, MIPE4.0, CellTiter-Glo, qHTS, dose response (AID 1347062; cut-off not given, nearly all actives have AC50 up to about 27 µM;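 as to AC50: cells exposed to compound for two days before readout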); settings: JHH-DIPG-1 viability, CellTiter-Glo ATP luminescence
[10] = growth inhibition of DIPG cells – cell-based, MIPE4.0 library, CellTiter-Glo luminescence, qHTS (AID 1347066; cut-off not given, nearly all actives have AC50 up to about 30 µM;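 also: cells exposed to compound for 48 hours before readout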); settings: SU-DIPG-VI viability, CellTiter-Glo ATP luminescence
[11] = compounds altering circadian rhythm period length – cell-based, LOPAC library, luminescence reporter (AID 2774); settings: circadian reporter cells, at 7 µM, actives lie on both sides;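 also: values are relative to mean of DMSO wells on each plate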
[12] = system: Hepatitis C virus NS3 helicase; assay: blockers of NS3h binding to ssDNA – biochemical, fluorescence polarization, LOPAC1280 library, primary screen (AID 687035; in the data active = inhibition above about 37%); settings: Purified HCV NS3 helicase, Cy5-dT15 ssDNA binding fluorescence polarization; stronger effect = higher value; concentration not given here
[13] = compounds altering Cy5-DNA-NS3h complex signal – biochemical, LOPAC1280, artefact control for HCV NS3 helicase inhibitor project (AID 687037); settings: Cy5-DNA-NS3h complex fluorescence interference counterscreen
[14] = blockers of cellular phospholipid synthesis – cell-based, LOPAC library, screen 4, primary screen (AID 1347384); settings: animal cells, phospholipid biosynthesis inhibition screen; at 10 µM
[15] = compounds altering HSF1 focus formation in cells – imaging, Selleck Cancer Library (AID 1347162; in the data active = plate-normalised HSF1 focus index below about 0.46); settings: human cells, HSF1 nuclear foci imaging, at 10 µM; SSMD: measured here: HSF1 foci SSMD mean; cell count: measured here: cell number; plate-normalised HSF1 focus index: stronger effect = lower value

## COc1cc(CNC(=O)CCCC/C=C/C(C)C)ccc1O
[1]
  inhibition: -19.2%
[2]
  score: 0.57
[3]
  rescue above control: 10.3
[4]
  cytochrome c release ratio: 1.29
[5]
  inhibition of aggregation: 71.9%
[6]
  glutamate uptake change: -9.59%
[7]
  aggregation suppression score: 0.5
[8]
  remaining activity: 122% (inactive)
[9]
  outcome: inactive
[10]
  outcome: inactive

## CN1C[C@H](C(=O)N[C@]2(C)O[C@@]3(O)[C@@H]4CCCN4C(=O)[C@H](Cc4ccccc4)N3C2=O)C[C@@H]2c3cccc4[nH]cc(c34)C[C@H]21
[1]
  inhibition: -12.1%
[2]
  score: 1.21
[3]
  rescue above control: 4.53
[4]
  cytochrome c release ratio: 1.48
[5]
  inhibition of aggregation: 29.7%
[6]
  glutamate uptake change: 15.4%
[7]
  aggregation suppression score: 1.29
[11]
  period change: 0.225 h (inactive)
[12]
  inhibition: -3% (inactive)
[13]
  fluorescence ratio (interference): 1 (inactive)
[8]
  remaining activity: 86.1% (inactive)
[14]
  outcome: inactive

## O=c1cc(-c2ccc(O)cc2)oc2cc(O)cc(O)c12
[1]
  inhibition: 0.12%
[2]
  score: 1.67
[3]
  rescue above control: 2.14
[4]
  cytochrome c release ratio: 3.46
[5]
  inhibition of aggregation: -7.84%
[6]
  glutamate uptake change: -6.97%
[7]
  aggregation suppression score: 1.4
[11]
  period change: 0.02 h (inactive)
[12]
  inhibition: -1% (inactive)
[13]
  fluorescence ratio (interference): 1 (inactive)
[8]
  remaining activity: 107% (inactive)
[9]
  AC50: 2.35 µM (active)
[14]
  outcome: inactive

## CCCCCCCCCCCC1=C(O)C(=O)C=C(O)C1=O
[8]
  remaining activity: 99.6% (inactive)

## O=C(O)c1cccnc1C(=O)O
[1]
  inhibition: -5.39%
[2]
  score: 1.95
[3]
  rescue above control: 5.37
[4]
  cytochrome c release ratio: 1.17
[5]
  inhibition of aggregation: 58.6%
[6]
  glutamate uptake change: -5.4%
[7]
  aggregation suppression score: 1.12
[11]
  period change: -0.235 h (inactive)
[12]
  inhibition: -2% (inactive)
[13]
  fluorescence ratio (interference): 1 (inactive)
[8]
  remaining activity: 95.4% (inactive)
[14]
  outcome: inactive

## NCCc1cnc[nH]1
[1]
  inhibition: -28.4%
[2]
  score: 1.16
[3]
  rescue above control: -5.3
[4]
  cytochrome c release ratio: 0.91
[5]
  inhibition of aggregation: 51.2%
[6]
  glutamate uptake change: -0.34%
[7]
  aggregation suppression score: 1.08
[11]
  period change: 0.14 h (inactive)
[12]
  inhibition: -3% (inactive)
[13]
  fluorescence ratio (interference): 1 (inactive)
[8]
  remaining activity: 107% (inactive)
[9]
  outcome: inactive
[10]
  outcome: inactive
[14]
  outcome: inactive

## COc1c(C)c2c(c(O)c1C/C=C(\C)CCC(=O)O)C(=O)OC2
[1]
  inhibition: -14.6%
[2]
  score: 0.55
[3]
  rescue above control: 6.21
[4]
  cytochrome c release ratio: 1.22
[5]
  inhibition of aggregation: 35%
[6]
  glutamate uptake change: -2.33%
[7]
  aggregation suppression score: 0.18
[8]
  remaining activity: 113% (inactive)
[10]
  outcome: inactive
[15]
  SSMD: -0.56
  cell count: 7660
  plate-normalised HSF1 focus index: 0.964 (inactive)

## CC/C(=C(\c1ccccc1)c1ccc(OCCN(C)C)cc1)c1ccccc1
[1]
  inhibition: 22.9%
[2]
  score: -1.76
[3]
  rescue above control: 2.54
[4]
  cytochrome c release ratio: 2.67
[5]
  inhibition of aggregation: 58.9%
[6]
  glutamate uptake change: -4.23%
[7]
  aggregation suppression score: -0.635
[11]
  period change: 0.115 h (inactive)
[12]
  inhibition: -5% (inactive) and -2% (inactive)
[13]
  fluorescence ratio (interference): 1 (inactive) and 0.9 (inactive)
[8]
  remaining activity: 79.2% (inactive)
[10]
  AC50: 23.5 µM (active)
[15]
  SSMD: -8.19
  cell count: 3320
  plate-normalised HSF1 focus index: 0.591 (inactive)
[14]
  outcome: inactive

## CCCCOc1cc(CC2CNC(=O)N2)ccc1OC (centres undefined)
[11]
  period change: 0.115 h (inactive)
[12]
  inhibition: -2% (inactive)
[13]
  fluorescence ratio (interference): 1 (inactive)
[8]
  remaining activity: 104% (inactive)
[14]
  outcome: inactive

## CCC(c1ccc(O)cc1)C(CC)c1ccc(O)cc1 (centres undefined)
[1]
  inhibition: 87.7%
[2]
  score: -0.18
[3]
  rescue above control: 0
[4]
  cytochrome c release ratio: 0.95
[5]
  inhibition of aggregation: 62%
[6]
  glutamate uptake change: -7.89%
[7]
  aggregation suppression score: -0.0418
[9]
  outcome: inactive

## c1ccc2c(Cc3c[nH]c4ccccc34)c[nH]c2c1
[10]
  outcome: inactive
